Compound activity from PubChem BioAssay.
An excerpt weighted towards active compounds, which were near 11% of everything screened.
Tau fluor counter = Counterscreen qHTS for Inhibitors of Tau Fibril Formation, Fluorescence Polarization; AID 1463, 2008; 280,000 tested, 0.93% active; Potency, µM (series often up to 57.7 µM), for inactives: at the highest dose activity change, negative = decrease; tau K18 P301L Alexa594 fluorescence, heparin fibrillization; also: potency is read from the fitted curve at half-maximal effect; nearly all actives have a fitted effect of over 55% in size
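Human tau K18 P301L (15 uM unlabeled, 0.24 uM Alexa 594-labeled) in 100 mM sodium acetate pH 7 with 20 uM heparin, 6 hr at 37 C. ThT 30 uM added, 1 hr ambient; Alexa 594 FP and total fluorescence read at 555/632 nm.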
G9a block = qHTS Assay for Inhibitors of Histone Lysine Methyltransferase G9a. G9a H3K9 monomethylation, AlphaScreen, 2 h. Potency, µM (titrated, usually from 102 µM), without a hit: at the top dose activity, negative = inhibition, usual class: inhibitors. 350,000 tested, 8.8% active. AID 504332, 2011; also: potency is read from the fitted curve at half-maximal effect; nearly all actives have a fitted effect of over 75% in size
Target sequence (Q96KQ7 913-1193 limits assumed): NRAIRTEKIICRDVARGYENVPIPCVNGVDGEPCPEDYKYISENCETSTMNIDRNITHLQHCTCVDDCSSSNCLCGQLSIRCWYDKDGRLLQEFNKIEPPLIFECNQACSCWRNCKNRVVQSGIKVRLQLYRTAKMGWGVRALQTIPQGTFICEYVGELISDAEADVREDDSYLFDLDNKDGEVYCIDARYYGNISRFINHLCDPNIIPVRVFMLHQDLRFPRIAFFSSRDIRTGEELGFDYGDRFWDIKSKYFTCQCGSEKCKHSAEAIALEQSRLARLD
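Enzyme 20 nM + cpd, 15 min RT; add b-H3K9 pep 500 nM / SAM 20 uM; 2 h RT; anti-H3K9me1 Ab 0.5 ug/mL + SA donor / anti-rabbit acceptor beads 20 ug/mL each, 10 min; AlphaScreen read.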
Sfp inh = qHTS Assay for Inhibitors of Bacillus subtilis Sfp phosphopantetheinyl transferase (PPTase); Potency, µM, for the others: largest response in the series, negative = inhibition, usual class: inhibitors; Biochemical Sfp PPTase activity, qHTS; 310,000 tested, 3.5% active;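 also: the enzyme is Sfp with the accession as filed and its product quenches rhodamine fluorescence; potency is read from the fitted curve at half-maximal effect; 0% = enzyme reaction without inhibitor and -100% = no enzyme wells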
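Sfp 15 nM + cpd, 15 min RT; start w/ rhodamine-CoA 5 uM, BHQ-2-YbbR 12.5 uM (final); 50 mM Hepes pH 7.6, 10 mM MgCl2, 0.01% NP-40, 0.01% BSA; read 525/598 nm at 0 and 30 min.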
FBPA coupling cs = qHTS Assay for Inhibitors of Fructose-1,6-bisphosphate Aldolase from Giardia Lamblia: Coupling assay counterscreen; coupling enzyme system counterscreen, AmpLite Red fluorescence; activity change, negative = inhibition, % at 58.2 µM, hits read low; 290,000 tested, 0.67% active; AID 2472, 2010; in the data active = activity change below about -30%
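Final compound at 57.5 uM, incubated 10 min at RT with coupling enzyme reagent (glyceraldehyde-3-phosphate), then 20 min with substrate and AmpLite Red detection. Fluorescence read at 525/598 nm; tests interference with the coupling assay, not aldolase inhibition.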
Tau FP inhib = qHTS for Inhibitors of Tau Fibril Formation, Fluorescence Polarization; K18 P301L tau heparin fibrillization, Alexa594 FP, 6 h; Potency, µM (top dose mostly 57.7 µM), without a hit: at the top dose activity, negative = inhibition, usual class: inhibitors; 280,000 tested, 0.39% active; AID 1468, 2008; also: potency is read from the fitted curve at half-maximal effect; nearly all actives have a fitted effect of over 55% in size
Target sequence (P10636 561-689 P618L limits assumed): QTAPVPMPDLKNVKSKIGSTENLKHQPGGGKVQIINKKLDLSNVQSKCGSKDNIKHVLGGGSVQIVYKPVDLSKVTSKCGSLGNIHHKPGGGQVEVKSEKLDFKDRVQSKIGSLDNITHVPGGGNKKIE
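K18 P301L tau (15 uM unlabeled/0.24 uM Alexa 594-labeled, final) + compound + heparin 20 uM final; 100 mM NaOAc pH 7; 6 hr 37 C; ThT 30 uM final added, 1 hr RT; FP ex 555/em 632 nm.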
Tau fibril ThT = qHTS for Inhibitors of Tau Fibril Formation, Thioflavin T Binding; Microtubule-associated protein tau (Homo sapiens), P10636; recombinant tau K18 P301L, heparin-induced fibrillization, ThT fluorescence; Potency, µM (top dose mostly 57.4 µM), for inactives: at the top dose activity, negative = inhibition, usual class: inhibitors; 270,000 tested, 2.1% active; also: potency is read from the fitted curve at half-maximal effect; nearly all actives have a fitted effect of over 55% in size
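Fibril formation assay: tau K18 P301L at 15 uM with trace Alexa 594 label, heparin inducer 20 uM, pH 7 sodium acetate buffer, 37 C for 6 hr; endpoint ThT signal.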
Numbers without * were called inactive; [ ] = remark or other dose. Unless noted, calls follow the shape of the dose curve; as a rule, active = well fitted curve in the direction sought with a large enough effect; inconclusive = small, poorly fitted or top-dose-only effect, or another doubt; inactive = no such curve, though single readings can be large; an effect the other way counts as inactive or inconclusive. Unless noted, % is scaled to controls: 0 for no effect and ±100 for the full control effect.

Screening Cc1ccc(CN2CCSc3ccc(C(=O)N4CCN(c5ncccn5)CC4)cc32)cc1 returned Tau fluor counter -23.9%, G9a block -24.8%[12.7 µM], Sfp inh 50.1µM*, FBPA coupling cs -3.2, Tau FP inhib 8.9% and Tau fibril ThT inconclusive.
Screening Cc1cc(S(=O)(=O)Nc2ccc(C(=O)NCCCN3CCCC3=O)cc2)ccc1F returned G9a block -5.0%.
COc1cccc(CNCc2cccc(Br)c2)c1OC was read as Tau fluor counter 3.2%, G9a block 10µM*, Sfp inh -6.2%, FBPA coupling cs -2.2, Tau FP inhib 3.7% and Tau fibril ThT -3.0%.
`COc1ccc(C(=O)/C=C/C(=O)N(CC(=O)NC2CCCCC2)Cc2ccccc2OC)c(O)c1` gave Tau fluor counter -2.3%, G9a block 17.8µM*, Sfp inh 3.16µM*, FBPA coupling cs 2.4, Tau FP inhib -0.5% and Tau fibril ThT inconclusive.
`CC(C)c1ccc2[nH]c3c(c2c1)[C@@H]1CCN2C(=O)CCC[C@H](C3)[C@H]12` gave Sfp inh -7.9% and FBPA coupling cs -4.0.
`COc1ccc(OC)c(-n2c(-c3cccc(C)c3)n[nH]c2=S)c1` gave Tau fluor counter -2.4%, G9a block 1.12µM*, Sfp inh 79.4µM*, FBPA coupling cs -2.0, Tau FP inhib 1.0% and Tau fibril ThT -4.8%.
Screening COc1cc(NC(=O)c2ccc([N+](=O)[O-])cc2)c(OC)cc1NC(=O)CC(C)C returned Tau fluor counter -10.2%, G9a block -33.1%, Sfp inh -1.4%, FBPA coupling cs 0.1, Tau FP inhib 11.4% and Tau fibril ThT -9.4%.
O=C(c1cccc([N+](=O)[O-])c1)c1ccc2[nH]c(=O)[nH]c2c1 was read as G9a block 79.4µM*, Sfp inh -6.4% and FBPA coupling cs -0.3.
CC(=O)Nc1sc(N/N=C\c2ccc(O)cc2)nc1-c1cccs1 was read as Tau fluor counter inconclusive, G9a block 31.6µM*, Sfp inh inconclusive, FBPA coupling cs -2.4, Tau FP inhib -9.1% and Tau fibril ThT 14.1µM*.
Screening COc1ccc(OC)c(C2C(C(=O)O)c3ccccc3C(=O)N2C)c1 (centres undefined) returned Tau fluor counter inconclusive, G9a block inconclusive, Sfp inh 16.9%, FBPA coupling cs 0.8, Tau FP inhib inconclusive and Tau fibril ThT -3.5%.
COc1ccccc1C(=O)Nc1c(C(=O)N2CCN(c3ccccc3F)CC2)oc2ccccc12 was read as Tau fluor counter -19.9%, G9a block -25.2%[59 µM], Tau FP inhib -13.8% and Tau fibril ThT -4.5%.
`CC1CCN(CCCn2c(=S)[nH]c3c(sc4ccccc43)c2=O)CC1` gave Tau fluor counter 6.7%, G9a block 8.91µM*, Sfp inh -23.5%, FBPA coupling cs 0.6, Tau FP inhib 6.2% and Tau fibril ThT 6.0%.
Cc1ccc(CN2CCSc3ccc(C(=O)N4CCOCC4)cc32)cc1 was read as G9a block inconclusive and Sfp inh -9.2%.
COc1ccc(CN2CCCC(C(=O)Nc3cccc(-n4cccn4)c3)C2)c(F)c1 (centres undefined) was read as G9a block 0.4% and Sfp inh 11.4%.
For CC1CCCC(C)N1/N=C/c1ccc(N(C)C)cc1 (centres undefined) the results were Tau fluor counter -1.9%, G9a block 39.8µM*, Sfp inh 0.0%, FBPA coupling cs 0.5, Tau FP inhib -0.5% and Tau fibril ThT -4.7%.
For Cc1ccc2cc(CN(CCCN3CCOCC3)C(=O)NC3CCCCC3)c(=O)[nH]c2c1C the results were Tau fluor counter 4.3%, G9a block 0.8%[59 µM], Sfp inh 20.1%, FBPA coupling cs 4.4, Tau FP inhib -5.0% and Tau fibril ThT -0.4%.
Screening CCN(CC)S(=O)(=O)c1ccc(N2CCCC2)c(NC(=O)CN2C(=O)NC3(CCCC3)C2=O)c1 returned G9a block -5.9%.
`O=S(=O)(NC(=S)NC1CCCCC1)c1ccccc1` gave Tau fluor counter -1.2%, G9a block 25.1µM*, Sfp inh inconclusive, FBPA coupling cs -6.8, Tau FP inhib 2.8% and Tau fibril ThT 6.0%.
For CN(C)c1ccc(N=Cc2nc(-c3ccccc3)oc2OC(=O)c2cccc(Cl)c2)cc1 the results were Tau fluor counter inconclusive, G9a block 8.91µM*, Sfp inh inconclusive, FBPA coupling cs 1.0, Tau FP inhib inconclusive and Tau fibril ThT 7.94µM*.
For C(C#CCCCCCCCCC[n+]1ccccc1)#CCCCCCCCCC[n+]1ccccc1 the results were G9a block -18.6%, Sfp inh 50.1µM* and FBPA coupling cs -0.4.
Screening C=CCn1c(C2CCCCC2)n[nH]c1=S returned Tau fluor counter -1.0%, G9a block 20µM*, Sfp inh 9.6%, FBPA coupling cs 1.7, Tau FP inhib 6.7% and Tau fibril ThT -10.5%.
`Cc1cc(NC(=O)CN2C(=O)NC3(CCCCCC3)C2=O)no1` gave Tau fluor counter 1.4%, G9a block 6.6%[12.7 µM], Sfp inh -17.8%, FBPA coupling cs 6.7, Tau FP inhib -1.9% and Tau fibril ThT -0.1%.
Screening Oc1ccc2ccccc2c1C=NCc1cn2ccsc2n1 returned Tau fluor counter -26.4%, G9a block 8.91µM*, Sfp inh 14.9%, FBPA coupling cs -35.2*, Tau FP inhib -17.4% and Tau fibril ThT inconclusive.
